LMNA splice mod = qHTS Assay for Modulators of Lamin A Splicing. HeLa LMNA splicing GFP/RFP minigene ratio, 48 h. Potency, µM (series often up to 46.1 µM), without a hit: at the highest dose ratio change, negative = inhibition, most hits filed as inhibitors. 0.01% of 200,000 active; active = well fitted inhibition curve with a large enough effect in the signal ratio, with a control signal flat, not every such curve was filed as active; inconclusive = small, poorly fitted or top-dose-only effect, or effect the other way, or a change in a side signal; the % refers to the signal ratio; note: potency is the fitted concentration of half-maximal effect
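Read-out is the ratio of GFP to DsRed2 object intensity, acquired by 488 nm laser-scanning cytometry on HeLa lamin A-EGFP minigene reporter cells. Compound incubation 48 hrs at 37 °C in Opti-MEM with 2% FBS; DMSO 0.5% final.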
ALDH1A1 inh = qHTS Assay for Inhibitors of Aldehyde Dehydrogenase 1 (ALDH1A1) | Purified ALDH1A1, NADH fluorescence, propionaldehyde substrate | Potency, µM (top dose mostly 75.3 µM), for inactives: top-dose activity, negative = inhibition, actives largely listed as inhibitors | 7.3% of 220,000 active | AID 1030, 2008;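 note: potency is the fitted concentration of half-maximal effect; plate controls were no enzyme wells and a reference inhibitor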
Luc counter = Counterscreen for Luciferase (Kinase-Glo TM) Inhibition. Luciferin 4-monooxygenase (Photuris pensylvanica), Q27757. Kinase-Glo luciferase, ATP luminescence, 8 min. Potency, µM (top dose mostly 38.3 µM), inactives show at the top dose activity change, negative = inhibition, usual class: inhibitors. 0.28% of 200,000 active. AID 1379, 2008; active = well fitted inhibition curve with a large enough effect; inconclusive = small, poorly fitted or top-dose-only effect; note: potency is the fitted concentration of half-maximal effect; nearly all actives have a fitted effect of over 60% in size
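Compounds were added to a substrate mix at pH 7.2 (50 mM imidazole, 10 uM ATP, within the enzyme's linear range), followed by Kinase-Glo detection reagent; luminescence was measured after 8 minutes at ambient temperature.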
PNC assembly inh = High Content Assay for Compounds that inhibit the Assembly of the Perinucleolar Compartment; PC3M PTB-GFP, PNC prevalence imaging, 16 h; hits give low values; activity change (PNC), negative = inhibition, % at 10 µM; 3.1% of 140,000 active;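 active = readout at or below -70, meaning at least 70% loss of cells showing the perinucleolar compartment, a nuclear body marking cancer cells; inconclusive = readout between -30 and a set limit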;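 note: plate controls were DMSO wells for no effect and camptothecin positive control wells for full effect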
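PC3M cells stably expressing PTB-GFP, 750–1000 cells/well, treated 16 h at 37 °C with compound (23 nl of library stock), in duplicate. After paraformaldehyde fixation and Hoechst stain, imaged at 20x; PNC prevalence scored by image analysis.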
HPGD block = qHTS Assay for Inhibitors of HPGD (15-Hydroxyprostaglandin Dehydrogenase) | purified HPGD, NADH fluorescence kinetic, PGE2 substrate | 4.3% of 150,000 active | Potency, µM, inactives show top-dose activity change, negative = inhibition, most hits filed as inhibitors | 15-hydroxyprostaglandin dehydrogenase [NAD(+)] (Homo sapiens), P15428; note: potency is the fitted concentration of half-maximal effect
Target sequence (P15428 whole entry, looked up): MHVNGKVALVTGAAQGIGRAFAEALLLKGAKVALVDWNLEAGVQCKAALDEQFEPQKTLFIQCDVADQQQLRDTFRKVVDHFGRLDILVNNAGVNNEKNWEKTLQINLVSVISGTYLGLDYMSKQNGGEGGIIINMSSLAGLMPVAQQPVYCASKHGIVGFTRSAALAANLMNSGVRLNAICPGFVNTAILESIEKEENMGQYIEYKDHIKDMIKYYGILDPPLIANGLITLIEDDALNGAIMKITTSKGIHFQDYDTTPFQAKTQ
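20 nM HPGD preincubated 15 min at room temperature with compound in 50 mM Tris-HCl pH 8, 0.01% Tween 20. Started with 1 mM NAD+ and 30 uM prostaglandin E2; NADH fluorescence (360/450 nm) read 5 times over 30-s intervals, last minus first.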
An asterisk follows results filed as active; ? = inconclusive; . = no result shown; [ ] = remark or other dose. This is a sample that favours compounds with a hit; in the whole collection about 10% have one here. Unless noted, calls come from the whole dose curve; as a rule, active = well fitted inhibition curve with a large enough effect (not every such curve was filed as active); inconclusive = small, poorly fitted or top-dose-only effect, or another doubt; inactive = no such curve, though single readings can be large or run the other way. Unless noted, % is set by controls: 0 for no effect and ±100 for the full control effect.

SMILES	LMNA splice mod	ALDH1A1 inh	Luc counter	PNC assembly inh	HPGD block
Cc1[nH][nH]c(=O)c1C(c1ccc(-c2ccc(Cl)c(Cl)c2)o1)c1c(C)[nH][nH]c1=O	-10.3%	10µM*	-3.1%	-3.4	?
CCOC(=O)CC(=O)CSc1nc(C)cc(-c2cccnc2)c1C#N	4.6%	-15.5%	4.8%	23.3	-5.6%
C#CCn1c(S(=O)(=O)Cc2ccc(F)cc2)nc(-c2ccccc2)c1-c1ccccc1	?	4.7%	1.6%	-105.9*	-10.8%
CCOc1ccc(C(=O)CSc2nnc(C3CC3)n2C)cc1	-13.0%	7.94µM*	-0.4%	-1.5	-24.6%
O=C1C=CC(=C(c2ccc(O)cc2)c2ccc(O)cc2)C=C1	.	-10.5%	-1.4%	.	14.1µM*
O=C(Cn1nnc(-c2ccccc2F)n1)Nc1ccc(C(=O)N2CCOCC2)cc1	4.3%	-1.0%	2.5%	-11.0	39.8µM*
Cn1c(=O)[nH]c(=O)c2c1nc(N1CCCCC1)n2CCSc1nc2ccccc2o1	-3.0%	3.8%	15.4%	0.1	-11.4%
CC(=O)N1CCC2(CC1)CN(Cc1ccccc1)C2	.	6.7%	0.5%	.	-9.9%
CCN1C(=O)CC(C(=O)Nc2ccc(F)cc2)SC1=Nc1cccc(OC)c1 (stereo not drawn)	-29.6%	10µM*	-1.2%	?	-3.3%
CCc1c(C)nc2c(C)cccc2c1SCCC#N	.	7.94µM*	0.4%	.	.
COc1ccc(OC)c(NS(=O)(=O)c2ccc(N3CCCC3=O)cc2)c1	?	-13.1%	5.1%	-83.3*	-12.9%
Cc1cc(C)nc(SCc2ccc(C(=O)N/N=C/c3ccc(C(=O)O)cc3)cc2)n1	-1.2%[46 µM]	-5.3%	7.0%	.	.
Cc1cccc(OCCN2C(=O)c3ccccc3C2=O)c1	.	8.7%	-1.9%	.	.
COc1ccc(Cl)cc1S(=O)(=O)Nc1cccc(-c2ccc(N3CCOCC3)nn2)c1	-11.6%[46 µM]	.	.	.	.
Cc1noc(C)c1CSc1ccccc1C(=O)Nc1nccs1	?	18.9µM*	7.2%	-16.8	-12.4%
Cc1c(CCNS(=O)(=O)c2ccccc2)sc2nc(-c3ccc(Cl)cc3)nn12	-17.6%[46 µM]	.	.	.	.
CC(=O)Nc1ccc(/C(C)=N\NC(=O)c2ccc(-c3ccccc3)cc2)cc1	.	22.4µM*	-0.1%	.	.
CCn1c2ccccc2c2cc(NC(=O)c3cc(OC)cc(OC)c3)ccc21	?	?	2.2%	-97.5*	?
Cc1cc(C(=O)Cn2nnc3ccccc3c2=O)c(C)n1-c1ccccc1F	?	?	-5.3%	-87.1*	?
O=C1c2ccccc2CC[C@H]1CNCCc1ccc(O)cc1	.	?	0.2%	.	-4.0%
Cc1ccc(C)n1-c1ccc(NC(=O)c2ccccc2)cc1	?	-14.3%	-2.0%	-11.9	-10.9%
CCS(=O)(=O)N1CCC(C(=O)N2CCOCC2)CC1	11.4%	10.3%	-0.7%	?	-13.8%
O=C(N=C1SCC(=O)N1c1ccccc1)c1ccco1	4.1%	-6.3%	-3.6%	1.4	-8.3%
COc1ccc(S(=O)(=O)c2c(C)c(NS(=O)(=O)c3ccccc3)cc(C)c2O)cc1	.	8.91µM*	.	.	.
CCCCc1ccc(NC(=S)Nc2ccc(Cl)c(S(=O)(=O)N(C)C)c2)cc1	?	?	-0.2%	-119.1*	-11.6%
SMILES	LMNA splice mod	ALDH1A1 inh	Luc counter	PNC assembly inh	HPGD block
Cc1ccc(C(=O)Oc2oc(-c3ccccc3)nc2C=Nc2ccc(N(C)C)cc2)cc1	-2.6%	?	1.1%	?	-22.4%
Cc1ccc(O)c(C(=O)c2cnc3c(c2)CN(C)C(=O)N3)c1	-13.9%	25.1µM*	-3.0%	?	28.2µM*
COc1ccc(NC(=O)C(=O)NCC(c2cccnc2)N2CCc3ccccc3C2)cc1 (stereo not drawn)	14.1µM*	.	.	.	.
O=C(NCc1cccs1)c1ccc(S(=O)(=O)N2CCCCC2)cc1	-14.3%[46 µM]	-14.1%	4.8%	.	.
COc1ccc(/C=C2/SC(=S)N(n3c(C)ccc3C)C2=O)cc1	16.8%	6.31µM*	5.7%	2.3	-25.7%
N#Cc1cn(-c2ccccc2)nc1-c1ccc2c(c1)OCCO2	0.2%	-6.2%	0.4%	-100.0*	-8.6%

High-throughput results deposited in PubChem BioAssay by National Center for Advancing Translational Sciences (NCATS).
